We go through two molecules from the supplement of paper PMC8728848.

Many of the other results were omitted from the sample, so the strongest signals are more common in it than they were.

What all share (assay): glycan array binding signal (z-score within array); higher = stronger binding
What all share (settings): glycan notation: IUPAC condensed, linker removed

Assay [1] deals with Fuc(a1-2)[Gal(a1-3)]Gal(b1-4)GlcNAc. Summed up: (§1)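 The binding signal is a Z-score computed within each array. Data were drawn from 3228 arrays in the Consortium for Functional Glycomics database, restricted to those with a known protein sequence. Scores were averaged over arrays of the same protein sequence at different concentrations or buffers, and over linkers, and negative values can be taken as non-binding.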

In assay [2] the target is Fuc(a1-2)[GalNAc(a1-4)]Gal(b1-4)GlcNAc. In short, it runs like this:
as §1

A further assay addresses Gal(b1-3)GalNAc. In short, it runs like this:
as §1

Assay [3] addresses Gal(b1-3)GalNAc(b1-3)Gal(a1-4)Gal(b1-4)Glc. Summed up:
as §1

Assay [4] addresses Gal(b1-3)GlcNAc(b1-3)Gal(b1-4)Glc. In short, it runs like this:
as §1

A further assay has as its target Gal(b1-4)Glc6S. Summed up:
as §1

Assay [5] has as its target Gal(b1-4)GlcNAc(b1-3)Gal(b1-4)Glc. In short, it runs like this:
as §1

Another assay addresses Gal3S(b1-4)Glc. Summed up: as §1
The target of another assay is Gal3S6S(b1-4)GlcNAc6S. Summed up: as §1
The next assay has as its target GalNAc(a1-3)Gal. Summed up: as §1
The next assay deals with Glc(a1-6)Glc(a1-6)Glc. In short, it runs like this: as §1
Assay [6] deals with GlcNAc(b1-2)Gal(b1-3)GalNAc. Summed up:
as §1

In assay [7] the target is Man(a1-2)Man(a1-2)Man(a1-6)[Man(a1-3)]Man. Summed up: as §1
Assay [8] has as its target Man(a1-2)Man(a1-3)[Man(a1-2)Man(a1-6)]Man(a1-6)[Man(a1-2)Man(a1-2)Man(a1-3)]Man(b1-4)GlcNAc(b1-4)GlcNAc. In short, it runs like this:
as §1

The next assay has as its target Man(a1-3)[Man(a1-6)]Man. Summed up: as §1
The target of assay [9] is Neu5Ac(a2-3)Gal(b1-3)GlcNAc. In short, it runs like this:
as §1

The next assay deals with Neu5Ac(a2-3)Gal(b1-4)Glc. Summed up: as §1
Assay [10] has as its target Neu5Ac(a2-3)Gal(b1-4)GlcNAc6S. In short, it runs like this: as §1
Assay [11] concerns the target Neu5Ac(a2-6)Gal(b1-4)GlcNAc(b1-3)Gal(b1-4)GlcNAc. In short, it runs like this:
as §1

The target of a further assay is Neu5Ac(a2-6)GalNAc. Summed up: as §1
For assay [12], the target named is Neu5Ac(a2-3)GalNAc(b1-4)GlcNAc. Summed up: as §1
In assay [13] the target is Neu5Ac(a2-6)Gal(b1-4)GlcNAc(b1-2)Man(a1-3)[GlcNAc(b1-2)Man(b1-4)GlcNAc(b1-2)Man(a1-6)]Man(b1-4)GlcNAc(b1-4)GlcNAc. Summed up:
as §1

Assay [14] concerns the target Neu5Ac(a2-6)GalNAc(b1-4)GlcNAc. Summed up: as §1
In assay [15] the target is Neu5Gc(a2-3)Gal(b1-3)[Fuc(a1-4)]GlcNAc. Summed up: as §1
In assay [16] the target is Neu5Gc(b2-6)Gal(b1-4)GlcNAc. In short, it runs like this:
as §1

B1: DCAL1 (Homo sapiens), Q8IZS7 (protein)
chain: MVSNFFHVIQVFEKSATLISKTEHIGFVIYSWRKSTTHLGSRRKFAISIYLSEVSLQKYDCPFSGTSFVVFSLFLICAMAGDVVYADIKTVRTSPLELAFPLQRSVSFNFSTVHKSCPAKDWKVHKGKCYWIAETKKSWNKSQNDCAINNSYLMVIQDITAMVRFNI
For B1, the “glycan array binding signal (z-score)” value was -0.172 in assay [1]; -0.139 in assay [2]; -0.214 in the assay with Gal(b1-3)GalNAc; -0.25 in [3]; -0.181 in assay [4]; -0.212 in the assay with Gal(b1-4)Glc6S. The “glycan array binding signal (z-score)” value was 1.75 in assay [5]; -0.249 with Gal3S(b1-4)Glc; 1.34 with Gal3S6S(b1-4)GlcNAc6S; -0.202 with GalNAc(a1-3)Gal; -0.234 in the assay with Glc(a1-6)Glc(a1-6)Glc; -0.121 in assay [6]. Further, the “glycan array binding signal (z-score)” value was -0.251 in assay [7]; 5.03 in assay [8]; -0.223 in the assay with Man(a1-3)[Man(a1-6)]Man; -0.253 in assay [9]; -0.211 with Neu5Ac(a2-3)Gal(b1-4)Glc; -0.184 in assay [10]. Also, the “glycan array binding signal (z-score)” value is -0.203 in assay [11] and 0.533 in the assay with Neu5Ac(a2-6)GalNAc.

B2: MCL (Mus musculus), Q9Z2H6 (protein)
chain: MWLEESQMKSKGTRHPQLIPCVFAVVSISFLSACFISTCLVTHHYFLRWTRGSVVKLSDYHTRVTCIREEPQPGATGGTWTCCPVSWRAFQSNCYFPLNDNQTWHESERNCSGMSSHLVTINTEAEQNFVTQLLDKRFSYFLGLADENVEGQWQWVDKTPFNPHTVFWEKGESNDFMEEDCVVLVHVHEKWVWNDFPCHFEVRRICKLPGITFNWKPSK
For B2, the “glycan array binding signal (z-score)” value is -1.14 in assay [12]; 2.17 in assay [13]; -0.814 in [14]; -0.827 in assay [15]; 0.767 in assay [16].
